Results published in PubChem BioAssay AID493248 (Broad Institute, 2011).
Among all 2,300 compounds or so, about 1,400 (61%) were called active. Not shown: some 7% with an inconclusive outcome. No rule for the calls is given here. The set was probably picked from earlier hits. The list is a sample of the results. Entries with a potency or affinity are not part of this list.

These compounds were tested against FAD-linked sulfhydryl oxidase ALR (Homo sapiens) (UniProt P55789) (assay: inhibitors of human ALR sulfhydryl oxidase, dose response, biochemical, H2O2 detection, luminescence, cherry-pick (AID 493248)). Conditions: purified ALR, DTT oxidation, H2O2 HRP-luminol luminescence; at 10 µM (top of the series).
Chain of FAD-linked sulfhydryl oxidase ALR (Homo sapiens) (P55789 whole entry, looked up): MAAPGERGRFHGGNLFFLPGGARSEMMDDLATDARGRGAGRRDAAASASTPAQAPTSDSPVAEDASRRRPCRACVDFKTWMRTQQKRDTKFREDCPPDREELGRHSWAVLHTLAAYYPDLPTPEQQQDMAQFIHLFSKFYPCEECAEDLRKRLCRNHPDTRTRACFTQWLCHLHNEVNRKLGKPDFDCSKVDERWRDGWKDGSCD

Point of comparison: `CC(C)c1cc(C(=O)N/N=C/c2ccco2)n[nH]1`, activity change, negative = inhibition 21.6%. Against it:
- Cn1nnnc1SCc1ccc(C(=O)Nc2nccs2)cc1 — lower, -48.1%
- O=C1NCCCc2c1oc1ccc(O)cc21 — higher, 36.1%
- Nc1nn2cc(-c3ccccc3)nc2c2ccccc12 — lower, -12.4%
- COC(=O)CNS(=O)(=O)c1ccc(Cc2ccc(S(=O)(=O)NCC(=O)OC)cc2)cc1 — lower, 3.52%
- CCCc1cc(=O)[nH]c(Nc2ccc(O)cc2)n1 — lower, -100%
- Cn1cccc1C(=O)OCc1csc(-c2ccccc2)n1 — lower, 0.233%
- O=C(c1ccc(Cl)s1)N1CCN(c2ccccc2)CC1 — lower, -20%
- O=C(c1cc(C2CC2)on1)N1CCN(c2ccccc2)CC1 — lower, -8.71%
- Cc1cc(C(=O)CC#N)c(C)n1CC(F)(F)F — lower, -17.1%
- CCN1CCSc2ccc(C(=O)NCc3cccc(F)c3)cc21 — lower, 16%
- COc1cccc(/C=N/NC(=O)CNC(=O)c2cccnc2)c1O — lower, -19%
- CCCC(C(=O)O)n1c(O)c(C=C2N=c3ccccc3=N2)sc1=S (stereo unspecified) — lower, -50.1%
- O=C(c1ccco1)n1nc(-c2ccccc2)nc1NCc1ccco1 — lower, -41.9%
- O=[N+]([O-])c1cc2c(cc1/C=N/n1c(-c3ccccc3)n[nH]c1=S)OCO2 — lower, -34.5%
- CC(=C\c1ccccc1)/C=C1/SC(=O)N(CCCC(=O)Nc2ccc(C(=O)O)cc2)C1=O — lower, 1.78%
- S=c1[nH]nc(Cc2ccccc2)n1-c1ccccc1 — lower, -7.81%
- CC(=O)Oc1ccc(Nc2ccccc2)cc1 — lower, -1.83%
- COc1ccc2oc3cc(C)[n+]([O-])c(-c4ccc(C)cc4)c3c2c1 — lower, -57.4%
- O=C(O)CC/C(=C\c1ccccc1[N+](=O)[O-])c1nc2ccccc2s1 — lower, -55.4%
- COc1ccc(-c2noc(CN3CCN(c4ccccc4F)CC3)n2)cc1OC — lower, -0.443%
- C(=N\Nc1ncnc2ccccc12)/c1ccccc1 — lower, -47.4%
- COc1cc(/C=C2\SC(=S)N(NC(=O)c3ccc(O)cc3)C2=O)ccc1O — lower, -100%
- O=C(O)CCCN1C(=O)/C(=C\c2ccc(-c3nc4ccccc4s3)o2)SC1=S — lower, -22.6%
- COc1ccc(C(=O)N/N=C(/C)c2ccc(N3CCCCC3)cc2)cc1 — lower, -0.469%
- COc1ccc(OC)c(NC(=O)CN(c2ccc(C(C)C)cc2)S(=O)(=O)c2c(C)noc2C)c1 — higher, 28.2%
- COc1cc(NC(=O)NCCN2CCN(c3ccccc3)CC2)cc(OC)c1OC — lower, -25.8%
- COc1c(C)cccc1C(=O)Nc1ccc(CN2CCCCC2)cc1 — lower, 7.1%
- COc1ccc(NC(=O)c2cccnc2N2CCCC2)cc1 — lower, 19.3%
- CCCN1C(=O)c2ccc(C(=O)Nc3ccccc3C(=O)O)cc2C1=O — lower, -23.6%
- O=C(Nc1cc([N+](=O)[O-])ccc1O)c1ccc2c(c1)C(=O)N(Cc1ccco1)C2=O — lower, -17.4%
